The list is not random: actives were taken first. Their share in the collection is about 1.7%.
RN4220 kill = kills Staphylococcus aureus RN4220 | S. aureus RN4220 growth, OD600, 16 h | inhibition, % (no concentration beside the values) | 330,000 compounds, 0.33% hits; in the data active = inhibition above about 85%;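 note: plate controls were untreated cells for no effect and reference antibiotic for full effect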
Mtb hypoxia rep = Mtb hypoxia fluorescent reporter inhibition | M. tuberculosis hypoxia-regulated fluorescent reporter, fluorescence | fluorescence inhibition, % (test concentration not listed) | 300,000 compounds, 0.1% hits; in the data active = fluorescence inhibition mostly above about 23%, no sharp cut-off; inactive = mostly below about 17%
CCHFV vOTU inh = CCHFV vOTU protease inhibition | inhibition, % at 11.5 µM | 370,000 compounds, 0.55% hits | Pep-AMC fluorescence; in the data active = inhibition above about 30%; note: 0% = vehicle wells with enzyme and 100% = no enzyme wells
ugtP null kill = growth inhibition of S. aureus ugtP deletion strain; S. aureus RN4220 ugtP deletion, OD600 growth, 16 h; growth inhibition, % (no concentration beside the values); 330,000 compounds, 0.54% hits; in the data active = growth inhibition above about 68%;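 note: plate controls were untreated wells for no effect and antibiotic for full effect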
Vc quorum ag = inducers of Vibrio cholerae quorum light production without autoinducers; activation, % at 18.7 µM; 350,000 compounds, 0.16% hits; V. cholerae BH1578 lux reporter, luminescence, 6 h; in the data active = activation mostly above about 9.7%, no sharp cut-off; inconclusive = no clear call, values can overlap the other calls; inactive = mostly below about 3.7%
PfHsp40 rescue = restores yeast growth despite PfHsp40 toxicity; growth rescue, % at 12.5 µM; S. cerevisiae expressing PfHsp40, growth rescue, ATP luminescence; 340,000 compounds, 0.68% hits; in the data active = growth rescue above about 28%, passing the limit was not always enough; inconclusive = no clear call, values can overlap the other calls;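 note: yeast W303a lacking pdr1 and pdr3 grown in galactose medium; growth measured after three days at 30 °C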
The depositor's hits bear a star; i = inactive; ? = inconclusive; . = not tested or not shown.

SMILES	RN4220 kill	Mtb hypoxia rep	CCHFV vOTU inh	ugtP null kill	Vc quorum ag	PfHsp40 rescue
CCOc1ccc(S(=O)(=O)NN=C2CCCC(=O)C2)cc1	2.3	18.3	.	4.3	.	.
COc1cc2ccccc2cc1C(=O)NN=Cc1cccnc1	1.0	48.2*	.	-6.4	.	.
CC(=O)Nc1ccc(C(=O)N2CCCc3ccccc32)cc1	8.6	5.2	0.7	8.9	i	-1.1
O=Nc1c(O)n(Cc2ccc(Cl)c(Cl)c2)c2ccccc12	-10.3	10.2	0.7	-1.8	.	259.3*
CCCCC/C(C=NNc1ccc(S(=O)(=O)N2CCOCC2)cc1[N+](=O)[O-])=C\c1ccccc1	4.3	8.3	.	-17.2	.	.
COc1cccc(C=NNC(=O)c2cccc(N3CCCC3=O)c2)c1	-3.3	-1.8	.	0.2	.	.
CCCCCn1c(=O)c(C(=O)Nc2ccccn2)c(O)c2ccccc21	100.1*	12.2	3.1	100.3*	0.4	1.2
O=c1c2ccccc2nc(/C=C/c2ccc(O)cc2)n1-c1ccccc1O	95.3*	-1.2	-10.7	90.8*	-0.4	-0.5
O=C1c2ccccc2-c2nccnc21	3.9	0.4	8.4	-1.5	-0.1	0.5
COc1cccc(C(=O)NN=c2oc3ccccc3cc2C(N)=O)c1	4.2	17.3	.	-1.8	.	.
Cc1cnc(C(=O)OCC(=O)Nc2ccc(Cl)cc2)cn1	4.8	8.4	9.7	7.0	i	-0.8
Cc1ccc(S(=O)(=O)N(C(=O)c2ccncc2)c2ccc(OC(=O)c3ccncc3)cc2)cc1	7.1	2.3	-8.4	1.9	-0.3	372.5*
CCOc1c(OC(C)=O)ccc(/C=C/c2ccc3cccc(OC(C)=O)c3n2)c1[N+](=O)[O-]	3.6	-2.7	.	-10.7	-4.2	0.8
COc1ccc(C=NOCC(=O)NCc2cccs2)c(OC)c1	0.4	3.6	.	7.2	.	.
O=C1C(=C(c2ccccc2)c2ccccc2)Nc2ccccc21	5.4	15.3	10.9	8.4	i	77.7*
CC(C)=CCc1c(O)cc(O)c2c(=O)c3c(CC=C(C)C)c(O)ccc3oc12	100.4*	.	.	100.5*	.	.
Cc1cc(N/N=C/c2ccc(O)c(C)c2O)nc(-c2ccccc2O)n1	.	.	2.0	.	-0.1	72.6*
O=C(Nc1ccccc1Cc1ccccc1)c1ccccc1NS(=O)(=O)c1ccc(Cl)s1	.	.	20.6	.	-0.2	5.5
CSc1ccc(C=Nn2c(Cc3ccc(Br)cc3)n[nH]c2=S)cc1	6.5	0.6	.	16.4	.	.
Cc1nnc(SCc2nc3sc4c(c3c(=O)[nH]2)CCCC4)n(N)c1=O	2.9	9.3	-10.8	2.5	.	.
COc1cccc(OCc2cc(C(=O)N3CCC(c4ccncc4)CC3)no2)c1	3.4	-1.3	-5.5	3.3	i	-1.3
CCC1CCCCN1S(=O)(=O)c1ccc(C(=O)Nc2nnc(C3CC3)o2)cc1 (stereo not given)	62.3	-1.4	3.1	50.3	i	4.4
CCOc1ccc(/C=C2\SC(=S)NC2=O)cc1OC	79.1	5.9	17.2	87.6*	-0.4	-0.6
CCCCCCCCn1c(=O)c(C(=O)OC)c(N)c2ccccc21	3.0	16.5	-9.7	-23.2	-0.1	.
CCC(=O)N1CCN(c2ccc(Cl)cc2NC(=O)c2ccc([N+](=O)[O-])o2)CC1	9.7	2.8	-3.6	20.2	i	45.6*
SMILES	RN4220 kill	Mtb hypoxia rep	CCHFV vOTU inh	ugtP null kill	Vc quorum ag	PfHsp40 rescue
CC(=NNC(=O)c1cc(-c2ccccn2)nc2ccccc12)c1cccc([N+](=O)[O-])c1	4.1	-0.7	.	4.4	.	.
Cc1ccc(C)c(N2CCN(C(=O)c3ccc(CS(=O)Cc4cccc(Cl)c4)o3)CC2)c1 (stereo not given)	0.8	0.9	26.0	98.4*	-0.3	9.5
CC(Oc1ccccc1)C(=O)NC1C(=O)N2C1SC(C)(C)C2C(=O)O (stereo not given)	100.3*	-3.5	-9.9	100.3*	-0.2	0.4
Cc1cccc(NCC(=O)NN=Cc2ccccn2)c1	3.6	-4.4	.	8.0	.	.
Cc1nnc(SCC(=O)NNC(=O)COc2ccc(Br)cc2)n1C	3.2	31.5*	-13.1	1.4	i	-0.2
Cc1ccc(C)c(Sc2ccc(NC(=O)CCN3C(=O)NC4(CCCC4)C3=O)cc2)c1	-13.3	10.7	18.3	-9.2	0.6	31.5*
Clc1cc2nc3ccccn3c2cc1Cl	0.1	.	-83.1	8.6	-2.8	151.8*
Cc1c(Cc2c(Cl)cccc2Cl)c(=O)ccn1C(C)c1ccccc1 (stereo not given)	98.4*	9.0	-0.2	99.5*	.	52.0*
CCCCC(C(=O)O)C(C)CC(=O)Nc1cccc(C(=O)O)c1 (stereo not given)	-3.9	-0.6	3.6	-8.6	i	-1.9
COc1cccc(OCc2cc(C(=O)N3CCN(C)C(c4ccccc4)C3)no2)c1 (stereo not given)	0.0	13.5	.	4.7	-3.4	148.9*
